PubChem BioAssay AID1159580 (chemical genetic matrix, 2015)
Several values for one entry are separate records, joined by “and”; a condition that tells them apart may be missing. Equal values may be shown once. Screen size: about 5,500 compounds; about 2,000 (36%) were called active. Not shown: some 18% with an inconclusive outcome. Cut-off read from the data, not from the text of the source: active = normalized growth mostly below about 0.91 (no sharp cut-off); inconclusive = no clear call, values can overlap the other calls; inactive = mostly above about 0.92. The list shows a part of the results.

Experiment: chemical genetic growth profiling, strain panel (AID 1159580);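 note: tested at 20 µM; growth read once vehicle control cultures reached saturation at 30 °C; 1 = growth at the plate median or of vehicle wells; lower values mean less growth of the strain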
Conditions: S. cerevisiae deletion strains, growth OD

Measured: normalized growth

COc1cc2c(cc1OC)Cc1cc(OC)c(OC)cc1Cc1cc(OC)c(OC)cc1C2
inactive: locus YAL021C, strain ccr4, stronger effect = lower value 1.03 | locus YAL026C, strain drs2, stronger effect = lower value 1.04 | locus YAL030W, strain snc1, stronger effect = lower value 1.03 | locus YBL061C, strain skt5, stronger effect = lower value 1.03 | locus YBR009C, strain hhf1, stronger effect = lower value 1.03 | locus YBR021W, strain FUR4, stronger effect = lower value 1.02 | locus YBR023C, strain chs3, stronger effect = lower value 1.03 | locus YBR171W, strain sec66, stronger effect = lower value 1.05 | locus YBR229C, strain ROT2, stronger effect = lower value 1.02 | locus YBR231C, strain swc5, stronger effect = lower value 1.04 | locus YBR279W, strain paf1, stronger effect = lower value 1.02 | locus YCL011C, strain gbp2, stronger effect = lower value 1.04 | locus YCL016C, strain dcc1, stronger effect = lower value 1.03 | locus YCL029C, strain bik1, stronger effect = lower value 1.02 | locus YCL061C, strain MRC1, stronger effect = lower value 1.02 | locus YCL069W, strain vba3, stronger effect = lower value 1.02 | locus YCR088W, strain abp1, stronger effect = lower value 1.02 | locus YDL005C, strain med2, stronger effect = lower value 1.03 | locus YDL035C, strain GPR1, stronger effect = lower value 1.01 | locus YDL040C, strain nat1, stronger effect = lower value 1.05 | locus YDL074C, strain BRE1, stronger effect = lower value 1.03 | locus YDL101C, strain DUN1, stronger effect = lower value 1.02 | locus YDL134C, strain PPH21, stronger effect = lower value 1.02 | locus YDL185W, strain tfp1, stronger effect = lower value 1.02 | locus YDL192W, strain arf1, stronger effect = lower value 1.05 | locus YDR001C, strain nth1, stronger effect = lower value 1.02 | locus YDR069C, strain doa4, stronger effect = lower value 1.04 | locus YDR101C, strain arx1, stronger effect = lower value 1.07 | locus YDR137W, strain rgp1, stronger effect = lower value 1.08 | locus YDR150W, strain NUM1, stronger effect = lower value 0.978 | locus YDR159W, strain sac3, stronger effect = lower value 1.05 | locus YDR162C, strain NBP2, stronger effect = lower value 1.03 | locus YDR195W, strain ref2 1.01 | locus YDR297W, strain sur2, stronger effect = lower value 1.03 | locus YDR318W, strain mcm21, stronger effect = lower value 1.02 | locus YDR334W, strain swr1, stronger effect = lower value 1.02 | locus YDR335W, strain msn5, stronger effect = lower value 1.03 | locus YDR388W, stronger effect = lower value 1.03 | locus YDR392W, strain spt3, stronger effect = lower value 0.993 | locus YDR502C, strain sam2, stronger effect = lower value 1.03 | locus YEL003W, strain gim4, stronger effect = lower value 1.04 | locus YEL037C, strain rad23, stronger effect = lower value 1.02 | locus YEL061C, strain CIN8 (second series), stronger effect = lower value 1.03 | locus YEL061C, strain CIN8, stronger effect = lower value 1.01 | locus YER015W, strain faa2, stronger effect = lower value 1.03 | locus YER016W, strain bim1, stronger effect = lower value 1.02 | locus YER110C, stronger effect = lower value 1.03 | locus YER111C, strain swi4, stronger effect = lower value 1.03 | locus YER155C, strain BEM2 (second series), stronger effect = lower value 1.03 | locus YER155C, strain BEM2, stronger effect = lower value 1.01 | locus YER167W, strain BCK2, stronger effect = lower value 1.01 | locus YFR010W, strain ubp6, stronger effect = lower value 1.05 | locus YGL078C, strain dbp3, stronger effect = lower value 1.03 | locus YGL086W, strain mad1, stronger effect = lower value 0.979 | locus YGL167C, strain pmr1, stronger effect = lower value 1.04 | locus YGL173C, strain kem1, stronger effect = lower value 1.04 | locus YGL227W, strain vid30, stronger effect = lower value 1.04 | locus YGL240W, strain doc1, stronger effect = lower value 1.03 | locus YGL248W, strain PDE1, stronger effect = lower value 1.02 | locus YGL253W, strain hxk2, stronger effect = lower value 1.02 | locus YGR078C, strain PAC10, stronger effect = lower value 1.02 | locus YGR135W, strain pre9, stronger effect = lower value 1.06 | locus YGR252W, strain gcn5, stronger effect = lower value 1.05 | locus YHR013C, strain ard1, stronger effect = lower value 1.05 | locus YHR027C, strain rpn1, stronger effect = lower value 1.04 | locus YHR030C, strain SLT2, stronger effect = lower value 1.01 and 1.02 | locus YHR079C, strain IRE1 (second series), stronger effect = lower value 1.02 | locus YHR079C, strain IRE1, stronger effect = lower value 1.06 | locus YHR094C, strain hxt1, stronger effect = lower value 1.03 | locus YHR129C, strain ARP1, stronger effect = lower value 1.01 | locus YHR142W, strain chs7, stronger effect = lower value 1.03 | locus YHR200W, strain rpn10, stronger effect = lower value 1.03 | locus YIL066C, strain RNR3, stronger effect = lower value 1.01 | locus YIL073C, strain SPO22, stronger effect = lower value 1.04 | locus YIL125W, strain kgd1, stronger effect = lower value 1.04 | locus YIR030C, strain dcg1, stronger effect = lower value 1.02 | locus YJL092W, strain hpr5, stronger effect = lower value 1.03 | locus YJL095W, strain BCK1 (second series), stronger effect = lower value 1.02 | locus YJL095W, strain BCK1, stronger effect = lower value 1.02 and 1.03 | locus YJL115W, strain asf1, stronger effect = lower value 1.04 | locus YJL129C, strain trk1, stronger effect = lower value 1.05 | locus YJL134W, strain LCB3, stronger effect = lower value 0.998 | locus YJL154C, strain vps35, stronger effect = lower value 1.01 | locus YJL164C, strain tpk1, stronger effect = lower value 1 | locus YJL166W, strain qcr8, stronger effect = lower value 1.03 | locus YJL168C, strain set2, stronger effect = lower value 1.03 | locus YJL187C, strain SWE1 (second series), stronger effect = lower value 1.03 | locus YJL187C, strain SWE1, stronger effect = lower value 1.03 | locus YJR043C, strain POL32, stronger effect = lower value 1
